Molecules are shown by their SMILES. Records with an inconclusive call do not appear. Entries that show only a call come without a potency. Activity calls are given as the source filed them. Calls follow the shape of the dose curve; as a rule, active = well fitted cell-killing curve with a large enough effect in the repeat runs; inconclusive = weak or mixed curves, or effect the other way; inactive = flat fitted curve, though single readings scatter.

One test is described as follows: cAMP Responsive Elements (CRE) small molecule antagonists, cell-based qHTS assay: qHTS cell viability counter screen (AID 2060913). Also: nearly all actives have a fitted effect of over 40% in size. The note with it: CRE-bla HEK293T viability, CellTiter-Glo luminescence, 5 h; series mostly up to 92.4 µM. An outline of the steps:
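Cytotoxicity counter screen multiplexed with the CRE-bla antagonist read: HEK293T cells in DMEM with dialyzed FBS and 25 mM HEPES were treated 3 hrs under 0.25 uM final NKH477, then viability measured by CellTiter-Glo luminescence.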
In general terms: In qHTS, concentration-response curves come from the screen itself.
As to `CCCCCCCCCCCCc1ccccc1`, the Potency result is “inactive”.
On the same count and under the same terms, the same measure for `N=c1nc(N2CCCCC2)cc(N)n1O`: “inactive”; for `C/C=C(\C)C(=O)OCC/C=C\CC`: “inactive”.
Still for that read-out and setting: the entry for `Clc1cc(Cl)c(Cl)c(Cl)c1Cl` is “inactive”; for `O=c1[nH]c(=O)n([C@H]2CCCO2)cc1F` it is “inactive”.
Still for that read-out and setting: the same measure for `COC(=O)c1cc(Cl)c(NC(C)=O)cc1OC`: “inactive”; for `NS(=O)(=O)Cc1noc2ccccc12`: “inactive”; for `CC(C)=CCC1C(=O)N(c2ccccc2)N(c2ccccc2)C1=O`: “inactive”.
Consider `OCCc1ccccn1`, for which the Potency entry was “inactive”.
Still for that read-out and setting: the same measure for `ClCCCl`: “inactive”; for `CCCCCC(C)OC(=O)COc1ccc(Cl)c2cccnc12` (stereo not given): “inactive”; for `O=C1CN(/N=C/c2ccc([N+](=O)[O-])o2)C(=O)N1`: “inactive”.
As to `Cn1cnc([N+](=O)[O-])c1Sc1ncnc2nc[nH]c12`, the Potency entry was “inactive”.
The same measure, in the same setting: the entry for `Cc1cccc(C)c1NC(=O)CC12CCCN1CCC2` is “inactive”.
The same measure, in the same setting: the same measure for `FC(F)(F)C(Cl)(Cl)Cl`: “inactive”; for `O=S(=O)(c1ccccc1)c1ccc(Cl)cc1`: “inactive”.
The same measure, in the same setting: the same measure for `C=C(C)C(=O)OCCCCCCCCCCOC(=O)C(=C)C`: “inactive”.
Take `NC(=O)c1ccccc1N`: the Potency entry is “inactive”.
Still for that read-out and setting: the same measure for `COCCOCCOCCOC`: “inactive”; for `CCCCCCCCCCCCCCCC(=O)O`: “inactive”; for `CC(=O)SC[C@@H](Cc1ccccc1)C(=O)NCC(=O)OCc1ccccc1`: “inactive”.
Same read-out and setting: the entry for `CC(N)C(=O)OC(C)(C)Cc1ccc(Cl)cc1` (stereo not given) is “inactive”.
The same measure, in the same setting: the entry for `Nc1ccnc(=O)[nH]1` is “inactive”; for `O=C(CCC1CCN(Cc2ccccc2)CC1)c1ccc2c(c1)NCCCC2` it is “inactive”; for `S=C(NC1CCCCC1)NC1CCCCC1` it is “inactive”.
On to `CO[C@@]1(NC(=O)CSC[C@@H](N)C(=O)O)C(=O)N2C(C(=O)O)=C(CSc3nnnn3C)CS[C@@H]21`, for which the Potency result was “inactive”.
Take `CC(C)(C)CC(C)(C)c1ccc(Nc2ccc(C(C)(C)CC(C)(C)C)cc2)cc1`: the viability change, negative = cytotoxic was -5.06% [at 8.39 µM] (inactive).
Take `Cc1ccc(/C(=C\CN2CCCC2)c2ccccn2)cc1`: the Potency result is “inactive”.
Still for that read-out and setting: the entry for `CC1(C)[C@H](C(=O)OCc2cccc(Oc3ccccc3)c2)[C@@H]1C=C(Cl)Cl` is “inactive”.
Still for that read-out and setting: the same measure for `OC[C@@H](O)[C@@H](O)[C@H](O)[C@@H](O)CO`: “inactive”; for `NCCN1CCOCC1`: “inactive”.
As to `NS(=O)(=O)c1cc2c(cc1C(F)(F)F)NC(Cc1ccccc1)NS2(=O)=O` (stereo not given), the Potency entry is “inactive”.
The same measure, in the same setting: the same measure for `Cc1cc(=O)[nH]c(=O)[nH]1`: “inactive”; for `CCC1COC(=O)O1` (stereo not given): “inactive”; for `CN(C)CCN(C)CCO`: “inactive”.
For the molecule `CCCCCCCC/C=C\CCCCCCCC(N)=O`, the Potency result is “inactive”.
On the same count and under the same terms, the entry for `CCOC(=O)[C@@H](C)Oc1ccc(Oc2nc3ccc(Cl)cc3o2)cc1` is “inactive”.
On the same count and under the same terms, the entry for `CC(O)CN` (stereo not given) is “inactive”; for `O=C1CCCCO1` it is “inactive”.
For `CO[Si](C)(C)OC`, the Potency result was “inactive”.

The nature of a further test: cAMP Responsive Elements (CRE) small molecule agonists, cell-based qHTS assay: qHTS cell viability counter screen (AID 2060914). Also: nearly all actives have a fitted effect of over 50% in size. To be noted: CRE-bla HEK293T viability, CellTiter-Glo luminescence, 5 h; series mostly up to 92.4 µM. A digest of the protocol:
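Cytotoxicity was measured as ATP luminescence (CellTiter-Glo, 30 min at room temperature) in the same wells as the CRE-bla FRET read-out. HEK293T CRE-bla cells had 3 h compound exposure at 37C/5% CO2.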
For the molecule `CCCCCCCCCCCCc1ccccc1`, the Potency entry was “inactive”.
For `N=c1nc(N2CCCCC2)cc(N)n1O`, the Potency result was “inactive”.
For the molecule `C/C=C(\C)C(=O)OCC/C=C\CC`, the Potency entry was “inactive”.
With `Clc1cc(Cl)c(Cl)c(Cl)c1Cl`, the Potency entry was “inactive”.
In the case of `O=c1[nH]c(=O)n([C@H]2CCCO2)cc1F`, the Potency result was “inactive”.
Same read-out and setting: the entry for `COC(=O)c1cc(Cl)c(NC(C)=O)cc1OC` is “inactive”.
`NS(=O)(=O)Cc1noc2ccccc12`: the Potency result is “inactive”.
`CC(C)=CCC1C(=O)N(c2ccccc2)N(c2ccccc2)C1=O`: the Potency result is “inactive”.
Take `OCCc1ccccn1`: the Potency result was “inactive”.
Turning to `ClCCCl`, the Potency entry is “inactive”.
For the molecule `CCCCCC(C)OC(=O)COc1ccc(Cl)c2cccnc12` (stereo not given), the Potency result was “inactive”.
Still for that read-out and setting: the same measure for `O=C1CN(/N=C/c2ccc([N+](=O)[O-])o2)C(=O)N1`: “inactive”; for `Cn1cnc([N+](=O)[O-])c1Sc1ncnc2nc[nH]c12`: “inactive”; for `Cc1cccc(C)c1NC(=O)CC12CCCN1CCC2`: “inactive”.
As to `FC(F)(F)C(Cl)(Cl)Cl`, the Potency entry is “inactive”.
On the same count and under the same terms, the same measure for `O=S(=O)(c1ccccc1)c1ccc(Cl)cc1`: “inactive”; for `C=C(C)C(=O)OCCCCCCCCCCOC(=O)C(=C)C`: “inactive”.
For the molecule `NC(=O)c1ccccc1N`, the Potency entry is “inactive”.
Same read-out and setting: the same measure for `COCCOCCOCCOC`: “inactive”; for `CCCCCCCCCCCCCCCC(=O)O`: “inactive”.
Turning to `CC(=O)SC[C@@H](Cc1ccccc1)C(=O)NCC(=O)OCc1ccccc1`, the Potency result was “inactive”.
On the same count and under the same terms, the same measure for `CC(N)C(=O)OC(C)(C)Cc1ccc(Cl)cc1` (stereo not given): “inactive”; for `Nc1ccnc(=O)[nH]1`: “inactive”; for `O=C(CCC1CCN(Cc2ccccc2)CC1)c1ccc2c(c1)NCCCC2`: “inactive”.
Same read-out and setting: the same measure for `S=C(NC1CCCCC1)NC1CCCCC1`: “inactive”.
Same read-out and setting: the same measure for `CO[C@@]1(NC(=O)CSC[C@@H](N)C(=O)O)C(=O)N2C(C(=O)O)=C(CSc3nnnn3C)CS[C@@H]21`: “inactive”.
Regarding `CC(C)(C)CC(C)(C)c1ccc(Nc2ccc(C(C)(C)CC(C)(C)C)cc2)cc1`, the activity change, negative = cytotoxicity was 6.62% [at 8.39 µM] (inactive).
Turning to `Cc1ccc(/C(=C\CN2CCCC2)c2ccccn2)cc1`, the Potency entry is “inactive”.
On the same count and under the same terms, the same measure for `CC1(C)[C@H](C(=O)OCc2cccc(Oc3ccccc3)c2)[C@@H]1C=C(Cl)Cl`: “inactive”.
Consider `OC[C@@H](O)[C@@H](O)[C@H](O)[C@@H](O)CO`, for which the Potency entry was “inactive”.
The same measure, in the same setting: the entry for `NCCN1CCOCC1` is “inactive”; for `NS(=O)(=O)c1cc2c(cc1C(F)(F)F)NC(Cc1ccccc1)NS2(=O)=O` (stereo not given) it is “inactive”.
The same measure, in the same setting: the entry for `Cc1cc(=O)[nH]c(=O)[nH]1` is “inactive”; for `CCC1COC(=O)O1` (stereo not given) it is “inactive”; for `CN(C)CCN(C)CCO` it is “inactive”.
As for `CCCCCCCC/C=C\CCCCCCCC(N)=O`, the Potency entry is “inactive”.
Still for that read-out and setting: the entry for `CCOC(=O)[C@@H](C)Oc1ccc(Oc2nc3ccc(Cl)cc3o2)cc1` is “inactive”; for `CC(O)CN` (stereo not given) it is “inactive”.
In the case of `O=C1CCCCO1`, the Potency result is “inactive”.
Same read-out and setting: the same measure for `CO[Si](C)(C)OC`: “inactive”.
